Source: PubChem (National Center for Advancing Translational Sciences (NCATS))
POLI inh: DNA polymerase iota (human) inhibition | Pol iota fluorescent replication assay, 10 min | Potency, µM (doses to about 115 µM), for the others: top-dose activity, negative = inhibition, usual class: inhibitors | hit rate 1% among 390,000 | Q9UNA4; further: potency means the concentration at half of the fitted maximal effect
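Fluorescent replication assay read twice, at 0 min and 10 min after adding 50 nM (final) substrate. Enzyme (10 nM) and compounds were first incubated 15 min at room temperature; enzyme-free buffer wells were negative controls.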
Pol beta inh-1: DNA polymerase beta (human) inhibition | P06746 | hit rate 1.3% among 340,000 | Potency, µM (highest dose often 114 µM), for inactives: at the highest dose activity change, negative = inhibition, hits mostly inhibitors | AID 485314 | Pol beta primer extension/strand displacement, fluorescence kinetic; further: potency means the concentration at half of the fitted maximal effect; on the % scale 0 is the no-effect control and ±100 the full control effect
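Curves were derived by four-parameter Hill fits of normalized qHTS data. The kinetic fluorescent primer-extension read was taken at 0 and 10 min after 50 nM substrate, following a 15 min room-temperature preincubation of 10 nM enzyme with compounds.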
WRN helicase inh: inhibitors of human WRN helicase. Potency, µM (top dose mostly 114 µM), inactives show at the top dose activity change, negative = inhibition, hits mostly inhibitors. Q14191. AID 651768. hit rate 0.46% among 360,000. WRN helicase unwinding, fluorescent forked duplex, kinetic; further: potency means the concentration at half of the fitted maximal effect; on the % scale 0 is the no-effect control and ±100 the full control effect; nearly all actives have a fitted effect of over 55% in size
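WRN at 20 nM final was preincubated with compound for 15 min at room temperature; reaction started with 100 nM forked duplex oligonucleotide carrying fluorophore and quencher plus 2 mM ATP (final). Unwinding followed kinetically by red fluorescence (ex 525/em 598 nm).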
Pol kappa inh: DNA polymerase kappa (human) inhibition; Q9UBT6; purified Pol kappa, fluorescent DNA synthesis assay, 10 min; Potency, µM (highest dose often 107 µM), inactives show top-dose activity, negative = inhibition, usual class: inhibitors; hit rate 0.53% among 400,000; AID 588579; further: potency means the concentration at half of the fitted maximal effect; on the % scale 0 is the no-effect control and ±100 the full control effect
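Kinetic fluorescence screen: compound preincubated 15 min RT with 10 nM enzyme; 50 nM substrate (final) initiates; reads at 0/10 min.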
Pol eta inh: inhibitors of human DNA polymerase eta. Q9Y253. recombinant Pol eta, fluorescent DNA replication assay. Potency, µM (titrated, usually from 114 µM), for the others: at the top dose activity change, negative = inhibition, usual class: inhibitors. hit rate 1.2% among 390,000; further: potency means the concentration at half of the fitted maximal effect; on the % scale 0 is the no-effect control and ±100 the full control effect
Target sequence (Q9Y253 whole entry, looked up): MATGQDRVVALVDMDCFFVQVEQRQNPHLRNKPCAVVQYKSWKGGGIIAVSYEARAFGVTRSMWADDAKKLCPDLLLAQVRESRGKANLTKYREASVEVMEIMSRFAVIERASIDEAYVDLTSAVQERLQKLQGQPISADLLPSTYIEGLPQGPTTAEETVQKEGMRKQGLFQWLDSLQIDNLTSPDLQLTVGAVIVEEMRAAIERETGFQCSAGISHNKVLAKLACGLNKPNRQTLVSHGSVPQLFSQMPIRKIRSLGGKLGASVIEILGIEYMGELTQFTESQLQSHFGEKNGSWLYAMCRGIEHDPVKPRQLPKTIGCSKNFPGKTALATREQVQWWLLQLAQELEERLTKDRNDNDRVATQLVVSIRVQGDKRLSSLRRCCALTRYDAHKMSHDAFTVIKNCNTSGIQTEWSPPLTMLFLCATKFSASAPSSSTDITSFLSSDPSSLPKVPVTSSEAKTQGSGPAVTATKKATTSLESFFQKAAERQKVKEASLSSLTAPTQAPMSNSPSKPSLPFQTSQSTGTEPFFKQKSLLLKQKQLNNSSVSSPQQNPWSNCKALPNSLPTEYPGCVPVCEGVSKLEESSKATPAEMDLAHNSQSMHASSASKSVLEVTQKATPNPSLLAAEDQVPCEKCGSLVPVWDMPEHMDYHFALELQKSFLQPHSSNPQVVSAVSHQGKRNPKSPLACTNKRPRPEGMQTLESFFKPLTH
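Pol eta (10 nM) was preincubated with compounds for 15 min at room temperature, after which fluorescent replication substrate (50 nM final) was added to start the reaction. Fluorescence was read kinetically at 0 and 10 min.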
Pol beta inh-2: Validate hits inhibiting human DNA polymerase beta; shares compounds with Pol beta inh-1; Pol beta primer extension/strand displacement, fluorescence kinetic; Potency, µM, most hits filed as inhibitors; hit rate 87% among 250; AID 540280; calls by dose curve; further: potency means the concentration at half of the fitted maximal effect
Klenow inh: counter-screen for DNA polymerase beta inhibitors: Klenow fragment inhibition | shares compounds with Pol beta inh-1 | Klenow exo- polymerase counter-screen, fluorescent DNA substrate | activity change, negative = inhibition, % at 57.1 µM | 250 tested, under 10 active
HIV RT counter: HIV-1 RT inhibition, pol beta selectivity check | HIV-1 RT polymerase activity, counter-screen | activity % (negative = inhibition, positive = activation), % at 57.1 µM | 250 tested, under 10 active | AID 540301 | shares compounds with Pol beta inh-1
POLB inh gel: validation of human DNA polymerase beta inhibitors; radiolabeled primer extension gel assay, phosphorimager; inhibition, % at 10 µM; hit rate 91% among 110; AID 540325; shares compounds with Pol beta inh-1;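 active means inhibition at 10 µM of 30% or more; inconclusive means no clear call, values can overlap the other calls; inactive means inhibition at 10 µM under 30%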
PGK validate: validation of Trypanosoma brucei phosphoglycerate kinase inhibitors | shares compounds with Pol kappa inh | TbPGK coupled GAPDH assay, Kinase-Glo luminescence | Potency, µM (highest dose often 57.5 µM), without a hit: top-dose activity change, negative = inhibition, usual class: inhibitors | hit rate 79% among 500; further: potency means the concentration at half of the fitted maximal effect; on the % scale 0 is the no-effect control and ±100 the full control effect; nearly all actives have a fitted effect of over 65% in size
POLI cherry-pick: Confirm cherry-picked inhibitors of human polymerase iota; AID 720496; hit rate 77% among 1,500; Potency, µM, hits mostly inhibitors; shares compounds with Pol kappa inh; Pol iota primer extension, TAMRA/BHQ fluorescence; further: potency means the concentration at half of the fitted maximal effect
Numbers without * were called inactive; u = inconclusive; x = no result given; [ ] = another dose, or the depositor's remark. Only some compounds are listed: those with a hit (about 2.3% of all), similar ones and a draw of the others. Unless noted, the call rests on the fitted dose curve; in most records, active means well fitted curve in the direction sought with a large enough effect; inconclusive means small, poorly fitted or top-dose-only effect, or another doubt; inactive means no such curve, though single readings can be large; an effect the other way counts as inactive or inconclusive.

SMILES	POLI inh	Pol beta inh-1	WRN helicase inh	Pol kappa inh	Pol eta inh	Pol beta inh-2	Klenow inh	HIV RT counter	others
CSc1nc(N(C)CCO)c2sc3nc(-c4ccco4)c4c(c3c2n1)CCC4	1µM*	7.1µM*	22µM*	u	8.9µM*	u	-31	9	PGK validate=-19%
COc1ccc2cc3c(N)nn(C(=O)c4ccc(Cl)c([N+](=O)[O-])c4)c3nc2c1	u	1.6µM*	-16%	-10%	u	3.2*	-38	-2
CCOC(=O)C(Cc1ccnc2ccccc12)=NO	45%	x	-1%	-19%	-18%	x	x	x
CC(C)CCC[C@@H](C)[C@H]1CC[C@H]2[C@@H]3CC=C4CC(O)CC[C@]4(C)[C@H]3CC[C@]12C (some centres undefined)	x	x	x	15%[60.1 µM]	x	x	x	x
O=C(Nc1cccc(-c2nc3ccccc3[nH]2)c1)c1cccc(NC(=O)c2ccco2)c1	u	13µM*	-30%	u	50µM*	32*	-9	62
C[C@@H]1O[C@@H](OC[C@H]2O[C@@H](Oc3cc(O)c4c(=O)cc(-c5ccc(O)c(O)c5)oc4c3)[C@H](O)[C@@H](O)[C@@H]2O)[C@H](O)[C@H](O)[C@H]1O	-21%	x	-3%	-6%	-8%	x	x	x
Cc1ccc2nc(/C(C#N)=C\c3ccc(Oc4ccc(C(F)(F)F)cc4[N+](=O)[O-])cc3)[nH]c2c1	40%	7.1µM*	56µM*	-17%	u	14*	-30	29	POLI cherry-pick=42*
CCn1c(=NC(=O)c2ccc(N3C(=O)CCC3=O)cc2)sc2c(OC)ccc(OC)c21	16µM*	10µM*	-33%	u	u	u	-33	57	POLB inh gel=98*
COc1ccc(NC(=O)CSc2nc(O)cc(=O)n2C)cc1	u	0%	u	u	-1%	x	x	x
CC[C@H](C)[C@H](NC(=O)[C@H](Cc1ccc(O)cc1)NC(=O)[C@@H](NC(=O)[C@@H](N)CCCN=C(N)N)C(C)C)C(=O)N[C@@H](Cc1cnc[nH]1)C(=O)N1CCC[C@H]1C(=O)N[C@@H](Cc1ccccc1)C(=O)O	x	x	x	-1%[60.1 µM]	x	x	x	x
COc1ccc2c(c1)C(=O)[C@H](O)[C@@H](c1ccc(OC)c(Br)c1)O2	43%	0%	9%	-17%	-16%	x	x	x
N#C/C(=C\c1ccc(OCc2ccc(Br)cc2)cc1)C(=O)Nc1cccc(C(=O)O)c1	115%	8.9µM*	-24%[11.6 µM]	-5%	u	16*	1	22	POLI cherry-pick=67*
COc1ccccc1N1CCN(C(=O)c2cc3c(s2)CCC3)CC1	-29%	7.9µM*	-25%	-27%	u	u	11	10	POLB inh gel=74*
COc1cc(Br)c(CC(=O)NO)cc1OC	48%	x	x	4%	x	x	x	x
N#Cc1c(=O)c2nc(NCCCO)ncc2n2c(=O)c3ccccc3[nH]c12	22µM*	11µM*	u	-30%	40µM*	u	-38	-1	POLB inh gel=40*
CCn1nnc2c(N3CCCC3)ncnc21	14%	x	x	0%	x	x	x	x
CC(=O)NC1C(=O)N(CCN2CCOCC2)c2ccc(F)cc21 (centres undefined)	u	92%	-2%[11.6 µM]	3%	u	x	x	x
CC(C)(C)n1ncc2c(=O)n(Cc3ccc(Cl)c(OC(F)(F)F)c3)cnc21	1%	x	x	-12%	x	x	x	x
CCC1(c2ccc(O)cc2)NC(=O)N(C)C1=O (centres undefined)	x	x	x	14%[60.1 µM]	x	x	x	x
COc1cc(OC)c(OC)cc1/C=C1\Oc2cc(OS(C)(=O)=O)ccc2C1=O	20µM*	11µM*	u	u	50µM*	35*	-30	17	POLB inh gel=96*
O=C(COC(=O)C1CC(=O)N(Cc2ccco2)C1)c1ccc(OC(=O)c2ccco2)cc1 (centres undefined)	18µM*	7.1µM*	35µM*	32µM*	3.2µM*	8.9*	-4	u
COc1ccc(CCNC(=O)c2nnn(CC(=O)Nc3ccc(C)cc3C)c2N)cc1OC	35µM*	0.56µM*	-16%	-42%	u	25*	-1	16	POLB inh gel=52*;POLI cherry-pick=u
O=S(=O)(Nc1nccs1)c1ccc(Nc2nnc(-c3ccccc3)c3ccccc23)cc1	u	14µM*	u	-18%	u	35*	1	31
Cc1ccc(/C=N/N2CCCCC2)o1	-5%	4%	-5%	-9%	-9%	x	x	x	PGK validate=0%
Cc1ccc(C(=O)Oc2ccc(C(=O)COC(=O)C3CC(=O)N(Cc4ccco4)C3)cc2)cc1 (centres undefined)	4.5µM*	16µM*	u	45µM*	13µM*	14*	-11	13
SMILES	POLI inh	Pol beta inh-1	WRN helicase inh	Pol kappa inh	Pol eta inh	Pol beta inh-2	Klenow inh	HIV RT counter	others
COc1ccc(NC(=O)C2=C(C)Nc3nc(SCc4ccccc4C)nn3C2c2ccc(Br)cc2)cc1 (centres undefined)	21%	1%	x	-20%	-8%	x	x	x
COc1ccccc1NS(=O)(=O)c1cc(NC(=O)c2ccc3c(c2)OCCO3)ccc1C	u	28%	-27%	0%	-25%	x	x	x	PGK validate=2%
O=C(CSc1nc2c(cnn2-c2ccccc2)c(=O)[nH]1)c1ccc(Cl)cc1	u	5µM*	-8%	4%	u	7.1*	-21	0
Cc1cc(-c2nc3c4c5c(sc4[nH]c(=O)n3n2)CCC5)c(C)o1	13µM*	3.5µM*	u	u	13µM*	32*	-17	27	POLB inh gel=23
CCOC(=O)Cc1csc(NC(=O)c2sc3nc4ccc(CC)cc4cc3c2N)n1	79µM*	5.6µM*	-28%	-9%	u	28*	-1	11	POLB inh gel=85*
O=C(Cn1cnc2sc(-c3ccccc3)cc2c1=O)NCc1ccco1	10µM*	7.9µM*	56µM*	32µM*	7.1µM*	7.1*	-10	18
